According to PubChem BioAssay:
For some of these results: Entries with a potency or affinity are not part of this list. The source made the active and inactive calls. Unless noted, the rule behind the calls is not given here.

Key:
[1] = antimalarial activity against Dd2 strain (AID 2302;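 active = growth inhibition above 50% at the single 2 µM test dose, taken to imply half-maximal potency below 2 µM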;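 note: 0% = DMSO untreated growth and 100% = chloroquine plus artemisinin killed control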); settings: P. falciparum Dd2 in RBCs, LDH growth readout, 72 h; at 2 µM; active compounds read high
[2] = human hepatoma cell viability loss – ATP luminescence, cytotoxicity control for P. falciparum antimalarial project, primary screen (AID 2303;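 active = inhibition above 50%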;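 note: 0% = DMSO wells and 100% = digitonin-killed cells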); settings: HepG2 viability, 24-48 h, at 10 µM, active compounds read high
[3] = molecular target: L-lactate dehydrogenase (Plasmodium falciparum (isolate CDC / Honduras)) (UniProt Q27743); test: PfLDH activity inhibition – cell lysate, 3D7 strain, counter-screen for P. falciparum growth inhibition project (AID 2304);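 note: 0% = vehicle and 100% = reference inhibitor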; settings: P. falciparum 3D7 crude extract, LDH APAD/NBT absorbance; at 2 µM; active compounds read high
Chain of L-lactate dehydrogenase (Plasmodium falciparum (isolate CDC / Honduras)) (Q27743 whole entry, looked up): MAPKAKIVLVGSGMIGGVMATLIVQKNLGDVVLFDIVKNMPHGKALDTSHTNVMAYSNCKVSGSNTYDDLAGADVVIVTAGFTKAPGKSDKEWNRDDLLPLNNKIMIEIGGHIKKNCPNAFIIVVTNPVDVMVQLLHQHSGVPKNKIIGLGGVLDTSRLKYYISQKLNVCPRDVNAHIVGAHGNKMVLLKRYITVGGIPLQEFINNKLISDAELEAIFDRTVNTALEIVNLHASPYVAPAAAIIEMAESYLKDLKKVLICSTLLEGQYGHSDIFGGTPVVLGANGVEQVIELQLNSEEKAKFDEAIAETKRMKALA

[4] = inhibition of 3D7 malaria parasite growth – strain 3D7 (AID 2306);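 note: 0% = DMSO wells and 100% = chloroquine plus artemisinin control wells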; settings: P. falciparum 3D7 erythrocytic growth, LDH absorbance, 72 h; at 2 µM; active compounds read high
[5] = molecular target: Calcium-dependent protein kinase 1 (Plasmodium falciparum (isolate 3D7)) (UniProt P62344); test: PfCDPK1 kinase inhibitors, biochemical, TCAMS library (AID 1159585; cut-off not given, nearly all actives have IC50 up to about 0.98 µM;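 note: inhibitors leave more ATP so luminescence rises with inhibition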); settings: recombinant PfCDPK1, Kinase-Glo ATP depletion luminescence
Chain of Calcium-dependent protein kinase 1 (Plasmodium falciparum (isolate 3D7)) (P62344 whole entry, looked up): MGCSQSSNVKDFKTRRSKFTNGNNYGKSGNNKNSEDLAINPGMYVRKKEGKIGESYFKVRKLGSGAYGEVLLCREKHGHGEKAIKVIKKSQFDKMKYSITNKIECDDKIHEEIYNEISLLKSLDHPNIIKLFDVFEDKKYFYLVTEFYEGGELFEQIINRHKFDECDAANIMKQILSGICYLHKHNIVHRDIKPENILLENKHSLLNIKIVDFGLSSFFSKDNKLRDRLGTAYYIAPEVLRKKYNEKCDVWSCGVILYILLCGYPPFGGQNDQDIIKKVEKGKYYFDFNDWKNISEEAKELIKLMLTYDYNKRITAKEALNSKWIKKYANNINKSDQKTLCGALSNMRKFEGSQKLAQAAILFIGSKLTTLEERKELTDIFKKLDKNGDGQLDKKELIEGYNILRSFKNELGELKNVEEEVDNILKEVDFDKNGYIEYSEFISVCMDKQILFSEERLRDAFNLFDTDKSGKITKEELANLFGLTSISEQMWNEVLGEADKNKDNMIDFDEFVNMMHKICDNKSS

[6] = molecular target: Plasmodium falciparum protein kinase 6 (PK6, PF3D7_1337100) (UniProt Q8IDW1); test: PfPK6 kinase inhibitors, biochemical, TCAMS library (AID 1159586); settings: recombinant PfPK6, Kinase-Glo ATP depletion luminescence
Chain of Plasmodium falciparum protein kinase 6 (PK6, PF3D7_1337100) (Q8IDW1 1-305): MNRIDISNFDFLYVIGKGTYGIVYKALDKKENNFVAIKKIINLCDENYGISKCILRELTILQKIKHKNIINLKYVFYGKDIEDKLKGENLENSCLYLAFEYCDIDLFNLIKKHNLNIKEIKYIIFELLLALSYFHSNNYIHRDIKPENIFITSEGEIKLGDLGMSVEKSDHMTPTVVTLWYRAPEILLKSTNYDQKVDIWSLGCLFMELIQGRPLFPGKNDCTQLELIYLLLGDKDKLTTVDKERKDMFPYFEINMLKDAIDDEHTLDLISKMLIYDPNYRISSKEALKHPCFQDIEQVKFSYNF

[7] = molecular target: Protein kinase 7 (PK7), Plasmodium falciparum 3D7 (PF3D7_0213400) (UniProt Q7YTF7); test: inhibition of Plasmodium PK7 catalytic activity – biochemical, TCAMS antimalarial set, Kinase-Glo luminescence (AID 1159587); settings: recombinant PfPK7, Kinase-Glo ATP depletion luminescence
Chain of Protein kinase 7 (PK7), Plasmodium falciparum 3D7 (PF3D7_0213400) (Q7YTF7 1-343): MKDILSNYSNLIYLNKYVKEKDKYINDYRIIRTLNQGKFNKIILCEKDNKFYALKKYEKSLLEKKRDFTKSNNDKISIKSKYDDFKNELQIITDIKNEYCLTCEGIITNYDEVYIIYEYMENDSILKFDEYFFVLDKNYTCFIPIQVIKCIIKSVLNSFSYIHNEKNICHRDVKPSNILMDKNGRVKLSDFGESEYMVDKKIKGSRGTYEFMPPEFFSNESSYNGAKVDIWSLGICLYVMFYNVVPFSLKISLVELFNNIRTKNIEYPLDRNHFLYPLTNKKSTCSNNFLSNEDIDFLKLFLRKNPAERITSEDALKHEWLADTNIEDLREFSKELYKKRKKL

[8] = molecular target: Calcium-dependent protein kinase 4 (Plasmodium falciparum (isolate 3D7)) (UniProt Q8IBS5); test: PfCDPK4 kinase inhibitors, biochemical, TCAMS library (AID 1159588; cut-off not given, nearly all actives have IC50 up to about 0.91 µM); settings: recombinant PfCDPK4, Kinase-Glo ATP depletion luminescence
Chain of Calcium-dependent protein kinase 4 (Plasmodium falciparum (isolate 3D7)) (Q8IBS5 whole entry, looked up): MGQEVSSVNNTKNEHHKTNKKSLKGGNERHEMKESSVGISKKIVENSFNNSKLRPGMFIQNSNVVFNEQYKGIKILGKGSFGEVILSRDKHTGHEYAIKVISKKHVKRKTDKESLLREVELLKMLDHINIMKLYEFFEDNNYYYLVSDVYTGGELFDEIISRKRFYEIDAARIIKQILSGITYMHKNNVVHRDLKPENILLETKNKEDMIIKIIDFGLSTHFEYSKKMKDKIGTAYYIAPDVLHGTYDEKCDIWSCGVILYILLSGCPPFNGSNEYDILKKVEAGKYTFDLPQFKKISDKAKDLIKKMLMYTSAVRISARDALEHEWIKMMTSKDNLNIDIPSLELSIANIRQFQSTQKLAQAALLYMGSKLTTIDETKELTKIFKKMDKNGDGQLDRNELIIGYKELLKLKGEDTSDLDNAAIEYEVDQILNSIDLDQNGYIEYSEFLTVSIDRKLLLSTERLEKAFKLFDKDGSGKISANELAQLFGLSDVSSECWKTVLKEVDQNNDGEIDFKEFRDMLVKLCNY

Cc1ccc2sc(N(CCCn3ccnc3)C(=O)c3ccco3)nc2c1C
active: growth inhibition [1] 98% | growth inhibition [4] 93%
inactive: inhibition [2] 9% | inhibition [3] -2% | outcome [5] | outcome [6] | outcome [7] | outcome [8]

CC(Sc1nc2sccc2c(=O)n1C)C(=O)Nc1ccc2c(c1)OCO2 (stereo not drawn)
active: growth inhibition [1] 100% | growth inhibition [4] 100%
inactive: inhibition [2] 5% | inhibition [3] 4% | outcome [5] | outcome [6] | outcome [7] | outcome [8]

O=C(Nc1ccc(-c2nc3ccccc3[nH]2)cc1)c1ccc(N2CCOCC2)c([N+](=O)[O-])c1
inactive: growth inhibition [1] 28% | inhibition [2] 47% | inhibition [3] -8% | outcome [5] | outcome [6] | outcome [7] | outcome [8]
active: growth inhibition [4] 101%

CC(=O)Nc1nc(C(=O)Nc2cccc(-c3cccc(-c4nc5ccccc5[nH]4)c3)c2)cs1
active: growth inhibition [1] 82% | growth inhibition [4] 100%
inactive: inhibition [2] 31% | inhibition [3] 0% | outcome [5] | outcome [6] | outcome [7] | outcome [8]

O=C(NCCCCN1CCC(c2cccc3ccccc23)CC1)c1ccc(-c2ccc(C(F)(F)F)cn2)cc1
active: growth inhibition [4] 91%
inactive: growth inhibition [1] 36% | inhibition [2] 31% | inhibition [3] 0% | outcome [5] | outcome [6] | outcome [7] | outcome [8]

C[C@@H]1CN(c2cnn(Cc3ccc(NC(=O)Nc4cccc(C(F)(F)F)c4)cc3)c(=O)c2Cl)C[C@H](C)N1
inactive: growth inhibition [1] 31% | inhibition [2] -10% | inhibition [3] -7% | outcome [5] | outcome [6] | outcome [7] | outcome [8]
active: growth inhibition [4] 86%

Nc1nccc(-c2ccc3c(/C=C/c4ccccc4)cnc(N)c3c2)n1
active: growth inhibition [1] 100% | growth inhibition [4] 101%
inactive: inhibition [2] 32% | inhibition [3] 2% | outcome [5] | outcome [6] | outcome [7] | outcome [8]

COc1ccc2nccc(NC(=O)N3CCC(NCc4cc5ccccc5[nH]4)CC3)c2n1
inactive: growth inhibition [1] 29% | inhibition [2] 27% | inhibition [3] -5% | outcome [5] | outcome [6] | outcome [7] | outcome [8]
active: growth inhibition [4] 85%

Cc1ccc(N2CCN(CCCCNC(=O)c3ccc(NC(=O)c4ccc(Cl)cc4)cc3)CC2)c(C)c1
inactive: growth inhibition [1] 20% | inhibition [2] 30% | inhibition [3] 7% | outcome [5] | outcome [6] | outcome [7] | outcome [8]
active: growth inhibition [4] 95%

COc1ccc(-c2cccc(NC(=O)c3cccc(F)c3)c2)cc1CN1CCCN(C)CC1
inactive: inhibition [2] 42% | inhibition [3] 0% | outcome [5] | outcome [6] | outcome [7] | outcome [8]
active: growth inhibition [1] 78% | growth inhibition [4] 101%

Cc1noc(-c2ccc(N3CCC(C(=O)N4CCN(C(C)C)CC4)CC3)cc2)n1
inactive: growth inhibition [1] -2% | inhibition [2] -12% | inhibition [3] -5% | outcome [5] | outcome [6] | outcome [7] | outcome [8]
active: growth inhibition [4] 95%

Cc1c(CC(=O)NCCC2CCN(CCCCCNC(=O)/C=C/c3ccc(Cl)c(Cl)c3)CC2)sc2ccc(Cl)cc12
active: inhibition [2] 59% | growth inhibition [4] 92%
inactive: growth inhibition [1] 8% | inhibition [3] 0% | outcome [5] | outcome [6] | outcome [7] | outcome [8]

Fc1ccc2nc(-c3ccc(-c4ccc(CNCCc5ccncc5)cc4)cc3)[nH]c2c1
inactive: inhibition [2] 23% | inhibition [3] 0% | outcome [5] | outcome [6] | outcome [7] | outcome [8]
active: growth inhibition [1] 97% | growth inhibition [4] 100%

Cc1[nH]c(C)c(-c2csc3ccccc23)c(=O)c1Cl
active: growth inhibition [1] 75% | growth inhibition [4] 97%
inactive: inhibition [2] 7% | inhibition [3] 6% | outcome [5] | outcome [6] | outcome [7] | outcome [8]

O=C(C=Cc1ccc(Cl)c(Cl)c1)NCCCCCN1CCC(CCCNS(=O)(=O)c2cccc(C(F)(F)F)c2)CC1
active: growth inhibition [1] 59% | inhibition [2] 99% | growth inhibition [4] 100%
inactive: inhibition [3] 3% | outcome [5] | outcome [6] | outcome [7] | outcome [8]

CC1(C)CCC(C)(C)c2c1ccc(C1CCN(CCCCNC(=O)c3ccc(-c4ccc(C#N)cc4)cc3)CC1)c2O
inactive: inhibition [3] 7% | outcome [5] | outcome [6] | outcome [7] | outcome [8]
active: growth inhibition [1] 85% | inhibition [2] 81% | growth inhibition [4] 100%

O=C(Nc1cccc(Cl)c1Cl)N1CCc2cc3nccc(N4CCN5CCC[C@H]5C4)c3cc21
inactive: inhibition [2] 9% | inhibition [3] -1% | outcome [5] | outcome [6] | outcome [7] | outcome [8]
active: growth inhibition [1] 100% | growth inhibition [4] 98%

COc1ccc(CC(=O)NC(CCCN2CCC3(CC2)OCc2ccccc23)c2ccc(Cl)c(Cl)c2)cc1 (stereo not drawn)
inactive: inhibition [2] 40% | inhibition [3] 5% | outcome [5] | outcome [6] | outcome [7] | outcome [8]
active: growth inhibition [1] 53% | growth inhibition [4] 83%

Cc1cc(OCCCN2CCCCC2)ccc1NC(=O)COc1ccc(Cl)cc1C(=O)c1cc(C#N)cc(C(F)(F)F)c1
inactive: growth inhibition [1] 7% | inhibition [2] 23% | inhibition [3] -5% | outcome [5] | outcome [6] | outcome [7] | outcome [8]
active: growth inhibition [4] 87%

Fc1ccc(-c2cncc(Nc3ccncc3)n2)cc1
active: growth inhibition [4] 88%
inactive: growth inhibition [1] 11% | inhibition [2] 8% | inhibition [3] -1% | outcome [5] | outcome [6] | outcome [7] | outcome [8]

CC(CON1C(N)=NC(N)=NC1(C)C)c1ccc(Cl)cc1Cl (stereo not drawn)
active: growth inhibition [1] 95% | inhibition [2] 64% | growth inhibition [4] 97%
inactive: inhibition [3] 0% | outcome [5] | outcome [6] | outcome [7] | outcome [8]

CN1CCC(N(Cc2ccc(-c3ccc(C(F)(F)F)cc3)cc2)C(=O)Cn2c(SCc3cccc(F)c3F)cc(=O)c3c2CCC3)CC1
inactive: inhibition [3] 1% | outcome [5] | outcome [6] | outcome [7] | outcome [8]
active: growth inhibition [1] 83% | inhibition [2] 50% | growth inhibition [4] 89%

CC(Cc1ccc(OCCN2CCN(c3cccc(Cl)c3)CC2)cc1)NCC(O)c1cccc(Cl)c1 (stereo not drawn)
inactive: inhibition [2] 48% | inhibition [3] 3% | outcome [5] | outcome [6] | outcome [7] | outcome [8]
active: growth inhibition [1] 91% | growth inhibition [4] 93%

Nc1nc(N)c2c(ccc3nn(Cc4cccnc4)cc32)n1
inactive: growth inhibition [1] 0% | inhibition [2] 41% | inhibition [3] 0% | outcome [5] | outcome [6] | outcome [7] | outcome [8]
active: growth inhibition [4] 96%

CCc1nc(N)nc(N)c1-c1ccccc1
inactive: growth inhibition [1] 1% | inhibition [3] -2% | outcome [5] | outcome [6] | outcome [7] | outcome [8]
active: inhibition [2] 53% | growth inhibition [4] 92%

CC(C)(C)c1ccc(NC(=O)c2cccc(CN3CCCN(Cc4cccc(O)c4)CC3)c2)cc1
inactive: inhibition [3] 4% | outcome [5] | outcome [6] | outcome [7] | outcome [8]
active: growth inhibition [1] 69% | inhibition [2] 97% | growth inhibition [4] 101%

O=C(Nc1cccc(N2CCC(NCc3cnn(-c4cccc(F)c4)c3)CC2)c1)c1ccncc1
active: inhibition [2] 50% | growth inhibition [4] 84%
inactive: growth inhibition [1] 40% | inhibition [3] 4% | outcome [5] | outcome [6] | outcome [7] | outcome [8]

CS(=O)(=O)CCNCc1nc(-c2ccc3ncnc(Nc4ccc(OCc5ccccc5)c(Cl)c4)c3c2)cs1
inactive: inhibition [2] 13% | inhibition [3] 2% | outcome [5] | outcome [6] | outcome [7] | outcome [8]
active: growth inhibition [1] 55% | growth inhibition [4] 99%

c1ccc(-c2ccc(-c3nc4ccccc4[nH]3)cc2)cc1
active: growth inhibition [1] 83% | growth inhibition [4] 93%
inactive: inhibition [2] 10% | inhibition [3] -5% | outcome [5] | outcome [6] | outcome [7] | outcome [8]

Cc1ccc(Oc2ccccc2NC(=O)CCc2nc3ccccc3c(=O)[nH]2)cc1
inactive: inhibition [2] 3% | inhibition [3] -3% | outcome [5] | outcome [6] | outcome [7] | outcome [8]
active: growth inhibition [1] 99% | growth inhibition [4] 100%

Cc1cccc2[nH]c(-c3ccc(-c4ccc(CN5CCN(CCO)CC5)cc4)s3)nc12
inactive: growth inhibition [1] 47% | inhibition [2] 34% | inhibition [3] 0% | outcome [5] | outcome [6] | outcome [7] | outcome [8]
active: growth inhibition [4] 92%

COc1ccc2nccc([C@@H](O)CN3CCC(NCc4ccc5c(c4)NC(=O)CS5)CC3)c2c1
inactive: growth inhibition [1] 36% | inhibition [2] -4% | inhibition [3] -1% | outcome [5] | outcome [6] | outcome [7] | outcome [8]
active: growth inhibition [4] 102%

CC(CN(C)C)C(=O)Nc1ccc(-c2cccc(-c3nc4ccc(C(F)(F)F)cc4[nH]3)c2)cc1 (stereo not drawn)
inactive: inhibition [2] 30% | inhibition [3] -1% | outcome [5] | outcome [6] | outcome [7] | outcome [8]
active: growth inhibition [1] 85% | growth inhibition [4] 101%

O=[N+]([O-])c1ccccc1C=NNc1c2c(nc3ccccc13)CCCC2
active: growth inhibition [1] 99% | growth inhibition [4] 97%
inactive: inhibition [2] -2% | inhibition [3] -3% | outcome [5] | outcome [6] | outcome [7] | outcome [8]

FC(F)(F)c1cccc(Nc2nc3nonc3nc2NC2C3CC4CC(C3)CC2C4)c1 (stereo not drawn)
active: growth inhibition [1] 100% | inhibition [2] 72% | growth inhibition [4] 103%
inactive: inhibition [3] -2% | outcome [5] | outcome [6] | outcome [7] | outcome [8]

COc1ccc2nccc([C@@H](O)CN3CCC(NCc4cc5cccc(O)c5c(=O)[nH]4)CC3)c2c1
inactive: inhibition [2] 8% | inhibition [3] 3% | outcome [5] | outcome [6] | outcome [7] | outcome [8]
active: growth inhibition [1] 66% | growth inhibition [4] 99%

CCOc1cc(Cc2cnc(N)nc2N)cc(OCC)c1O
active: growth inhibition [4] 89%
inactive: growth inhibition [1] -1% | inhibition [2] 6% | inhibition [3] 3% | outcome [5] | outcome [6] | outcome [7] | outcome [8]

c1ccc(Oc2ccc(Nc3ccnc4c(-c5ccccn5)cccc34)cc2)cc1
inactive: inhibition [2] 31% | inhibition [3] -8% | outcome [5] | outcome [6] | outcome [7] | outcome [8]
active: growth inhibition [1] 58% | growth inhibition [4] 100%

O=C(/C=C/c1cc(C(F)(F)F)ccc1F)NCCCCCN1CCC(c2c[nH]c3ccccc23)CC1
active: growth inhibition [4] 88%
inactive: growth inhibition [1] 4% | inhibition [2] 39% | inhibition [3] -1% | outcome [5] | outcome [6] | outcome [7] | outcome [8]

Fc1ccc2nc(-c3ccc(-c4ccc(CNCc5ccccc5)cc4)cc3)[nH]c2c1
active: growth inhibition [1] 94% | growth inhibition [4] 101%
inactive: inhibition [2] 35% | inhibition [3] -4% | outcome [5] | outcome [6] | outcome [7] | outcome [8]

CN(C)CCn1c(=N)n(CC(O)c2ccc(Cl)c(Cl)c2)c2ccccc21 (stereo not drawn)
active: growth inhibition [4] 99%
inactive: growth inhibition [1] 6% | inhibition [2] 20% | inhibition [3] -2% | outcome [5] | outcome [6] | outcome [7] | outcome [8]
